# Laboratory results reported in PubChem BioAssay (NCATS).
# Several values for one entry are separate records, joined by “and”; a condition that tells them apart may be missing. Equal values may be shown once. Records with an inconclusive call do not appear. Entries that show only a call come without a potency. The source holds several records for some structures; these can differ, active in one and inactive in another. Activity calls are given as the source filed them. Unless noted, calls come from the whole dose curve; as a rule, active = well fitted curve in the direction sought with a large enough effect; inconclusive = small, poorly fitted or top-dose-only effect, or another doubt; inactive = no such curve, though single readings can be large; an effect the other way counts as inactive or inconclusive.
# Tests used:
# [1] = biological target: Pyruvate kinase PKM (Homo sapiens) (UniProt P14618); experiment: qHTS Assay for Activators of Human Muscle Pyruvate Kinase (AID 954; active = well fitted curve in the direction sought with a large enough effect, not every such curve was filed as active)
# Chain of Pyruvate kinase PKM (Homo sapiens) (P14618 whole entry, looked up): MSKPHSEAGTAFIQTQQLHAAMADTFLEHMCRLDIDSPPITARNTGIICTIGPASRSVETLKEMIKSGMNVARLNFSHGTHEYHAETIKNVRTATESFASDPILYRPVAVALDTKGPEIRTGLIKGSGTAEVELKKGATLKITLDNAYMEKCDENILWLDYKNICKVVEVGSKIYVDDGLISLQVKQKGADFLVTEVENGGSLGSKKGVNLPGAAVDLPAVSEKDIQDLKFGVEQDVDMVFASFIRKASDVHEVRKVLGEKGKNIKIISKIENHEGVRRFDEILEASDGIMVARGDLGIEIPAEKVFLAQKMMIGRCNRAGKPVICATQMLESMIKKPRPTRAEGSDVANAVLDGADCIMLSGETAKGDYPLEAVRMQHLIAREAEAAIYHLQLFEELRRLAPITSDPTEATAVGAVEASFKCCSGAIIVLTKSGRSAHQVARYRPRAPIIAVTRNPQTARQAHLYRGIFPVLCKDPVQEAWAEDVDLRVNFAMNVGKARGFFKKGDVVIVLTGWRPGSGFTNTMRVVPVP
# Procedure, shortened: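 Screening used highly purified human pyruvate kinase M2 under submaximal activity, with PEP at its Km and ADP below Km. After an hour at room temperature, ATP was read by luciferase luminescence.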
# [2] = biological target: Alpha-galactosidase (Coffea arabica) (UniProt Q42656); experiment: Counterscreen for Glucocerebrosidase Inhibitors: qHTS Assay for Coffee Bean alpha-Galactosidase at pH 4.5 (AID 957); note: series mostly up to about 77 µM
# Chain of Alpha-galactosidase (Coffea arabica) (Q42656 whole entry, looked up): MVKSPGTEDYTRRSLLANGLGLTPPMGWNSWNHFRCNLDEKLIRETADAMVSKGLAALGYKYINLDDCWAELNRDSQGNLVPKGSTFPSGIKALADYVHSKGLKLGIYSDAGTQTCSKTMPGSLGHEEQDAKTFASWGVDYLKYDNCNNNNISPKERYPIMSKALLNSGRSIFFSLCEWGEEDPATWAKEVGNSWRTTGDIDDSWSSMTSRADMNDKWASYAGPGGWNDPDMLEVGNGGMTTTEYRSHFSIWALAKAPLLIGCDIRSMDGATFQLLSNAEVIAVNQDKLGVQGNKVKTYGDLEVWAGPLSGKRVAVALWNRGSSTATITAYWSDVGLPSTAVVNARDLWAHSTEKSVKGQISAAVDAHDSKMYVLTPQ
# Procedure, shortened: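 Fluorogenic qHTS at pH 4.5 (citrate buffer with Tween-20): 2 nM enzyme, 80 uM 4-MU-alpha-galactoside substrate, compound titrated 0.7 nM to 77 uM, 20 min room temperature. Glycine/NaOH stop; 4-MU read Ex 365/Em 440; Hill-equation AC50 against no-enzyme and enzyme controls.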
# [3] = MultiTox-Fluor Cytotoxicity Assay - LYMP1-001 - Live Cells (AID 947); note: potency is the fitted concentration of half-maximal effect
# [4] = Cell Viability - LYMP1-002 - Assay at 16 hr (AID 948); note: potency is the fitted concentration of half-maximal effect
# Procedure, shortened: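 In this qHTS, lymphoblastoid LYMP1-002 cells (human) receive compounds for 16 hr at 37 C. Viability is taken from CellTiter-Glo ATP luminescence, and AC50 derives from standard Hill fits.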
# [5] = MultiTox-Fluor Cytotoxicity Assay - LYMP1-002 - Live Cells (AID 955);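 note: cells exposed to compound for 16 hours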; note: potency is the fitted concentration of half-maximal effect
# Procedure, shortened: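 After 16 h compound exposure at 37 C, live LYMP1-002 lymphoblastoid cells (2500/well) were quantified by cleavage of cell-permeant GF-AFC substrate, read at 405/510 nm after 60 min. Concentration-response fitted with Hill equation for AC50.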
# [6] = MultiTox-Fluor Cytotoxicity Assay - LYMP1-003 - Dead Cells (AID 961); note: nearly all actives have a fitted effect of over 70% in size; note: potency is the fitted concentration of half-maximal effect
# Procedure, shortened: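 Acute toxicity is scored as increased dead-cell protease activity in human lymphoblastoid LYMP1-003 cells after 16 h compound exposure in complete culture medium. Activity is normalized to DMSO basal and 15 uM tetraoctylammonium bromide as full response.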
# [7] = Cell Viability - LYMP1-003 - Assay at 24 hr (AID 963); note: potency is the fitted concentration of half-maximal effect
# Procedure, shortened: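 Concentration-response qHTS: ATP loss measured by CellTiter-Glo luminescence after 24 h compound exposure at 37 C. Cells were LYMP1-003 human lymphoblastoid, 2500 per well. AC50 derived via standard Hill equation modeling.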
# [8] = Cell Viability - LYMP1-003 - Assay at 40 hr (AID 964); note: nearly all actives have a fitted effect of over 60% in size; note: potency is the fitted concentration of half-maximal effect
# Procedure, shortened: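 Viability is taken as cellular ATP, read by CellTiter-Glo luminescence after 40 h of compound exposure at 37 C. Cells: human lymphoblastoid line LYMP1-003 at 2500/well; AC50 values derived by Hill-equation fitting of concentration-response data.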
# [9] = Cell Viability - LYMP2-013 (AID 970); note: nearly all actives have a fitted effect of over 55% in size; note: potency is the fitted concentration of half-maximal effect
# Procedure, shortened: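 qHTS cytotoxicity: ATP-dependent luminescence (CellTiter-Glo, 30 min room temperature) read after 24 h compound exposure at 37 C of 2500 LYMP2-013 lymphoblastoid cells per well. Concentration-response fitted with Hill equation to give AC50.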
# [10] = Cell Viability - LYMP2-015 (AID 971); note: nearly all actives have a fitted effect of over 55% in size; note: potency is the fitted concentration of half-maximal effect
# Procedure, shortened: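 Cytotoxicity readout: decrease in intracellular ATP (CellTiter-Glo luminescence) in 2500 LYMP2-015 lymphoblastoid cells/well after 24 h compound exposure at 37 C. Concentration-response data fitted with the standard Hill equation to give AC50.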
# [11] = Cell Viability - LYMP2-017 (AID 972); note: nearly all actives have a fitted effect of over 55% in size; note: potency is the fitted concentration of half-maximal effect
# Procedure, shortened: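 CellTiter-Glo luminescence (cellular ATP, 30 min RT) measured cytotoxicity after 24 hr compound treatment at 37 C. Cells were a human lymphoblastoid line, LYMP2-017, plated at 2500/well and incubated 5 hr first; concentration-response fitted with Hill equation for AC50.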
# [12] = MultiTox-Fluor Cytotoxicity Assay - LYMP1-003 - Live Cells (AID 962);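 note: cells exposed to compound for 16 hours at 37 °C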; note: potency is the fitted concentration of half-maximal effect
# Procedure, shortened: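 Live-cell protease activity (GF-AFC substrate, 405/510 nm, 60 min at room temperature) after 16 h, 37 C compound exposure of human lymphoblastoid LYMP1-003 cells; concentration-response fitted to the Hill equation for AC50.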
# [13] = Cell Viability - LYMP2-003 (AID 965);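 note: cells exposed to compounds for 24 h before reading; nearly all actives have a fitted effect of over 50% in size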; note: potency is the fitted concentration of half-maximal effect
# Procedure, shortened: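 qHTS, human lymphoblastoid line, 2500 cells/well, complete medium. 24 h drug, 37 C. ATP-based luminescent readout; Hill-fit AC50.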
# [14] = Cell Viability - LYMP2-005 (AID 967); note: potency is the fitted concentration of half-maximal effect
# Procedure, shortened: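 Luciferase-based ATP quantitation served as the viability measure in human lymphoblastoid LYMP2-005 cells exposed to test compounds for 24 h at 37 C in complete culture medium. Potency (AC50) was obtained by fitting concentration-response curves with the Hill equation.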
# [15] = Cell Viability - LYMP2-009 (AID 968); note: nearly all actives have a fitted effect of over 55% in size; note: potency is the fitted concentration of half-maximal effect
# [16] = Cell Viability - LYMP2-011 (AID 969); note: nearly all actives have a fitted effect of over 60% in size; note: potency is the fitted concentration of half-maximal effect
# Procedure, shortened: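 Cytotoxicity qHTS with ATP content as read-out: lymphoblastoid cells (2500/well) exposed to compound for 24 h at 37 C, then luciferase luminescence measured. Concentration-response data fitted with the standard Hill equation to give AC50.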
# [17] = Cell Viability - LYMP2-019 (AID 973); note: nearly all actives have a fitted effect of over 55% in size; note: potency is the fitted concentration of half-maximal effect
# Procedure, shortened: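 AC50 values come from Hill-equation fits of luminescent intracellular ATP (CellTiter-Glo, 30 min, room temperature) following 24 h compound exposure at 37 C. Cells: LYMP2-019 lymphoblastoid line, 2500 per well, in complete culture medium.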
# [18] = Cell Viability - LYMP2-021 (AID 974); note: nearly all actives have a fitted effect of over 55% in size; note: potency is the fitted concentration of half-maximal effect
# Procedure, shortened: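 AC50 values come from Hill-equation fits to CellTiter-Glo luminescence (ATP content), read after 24 hour compound exposure at 37 C of 2500 LYMP2-021 lymphoblastoid cells/well; tetraoctylammonium bromide as positive control.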
# [19] = MultiTox-Fluor Cytotoxicity Assay - LYMP1-002 - Dead Cells (AID 960); note: nearly all actives have a fitted effect of over 60% in size; note: potency is the fitted concentration of half-maximal effect
# Procedure, shortened: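 Dead-cell fluorescence (Ex/Em 485/520) after 16 h compound exposure at 37 C of LYMP1-002 lymphoblastoid cells in complete medium; AC50 by Hill equation, with data scaled between DMSO and 15 uM tetraoctylammonium bromide.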
# [20] = Cell Viability - LYMP2-004 (AID 966); note: nearly all actives have a fitted effect of over 65% in size; note: potency is the fitted concentration of half-maximal effect
# Procedure, shortened: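 AC50 values come from Hill modelling of concentration-dependent loss of intracellular ATP, measured by CellTiter-Glo luminescence. Human LYMP2-004 lymphoblastoid cells (2500/well) were exposed to compound for 24 h at 37 C.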
smiles,measurement,setting,value
O=C(O)c1nn(Cc2ccc(Cl)cc2Cl)c2ccccc12,outcome,[1],inactive
same,outcome,[2],inactive
C[C@@H]1C[C@@H]([C@H](O)CC2CC(=O)NC(=O)C2)C(=O)[C@@H](C)C1,Potency,[3],inactive
same,Potency,[4],inactive
same,Potency,[5],inactive
same,Potency,[6],50.1 µM (active) and inactive
same,Potency,[7],inactive
same,Potency,[8],2 µM (active) and inactive
same,Potency,[9],2 µM (active)
same,Potency,[10],2 µM (active) and 1 µM (active)
same,Potency,[11],1.58 µM (active)
C#CCN(C)Cc1ccccc1,outcome,[2],inactive
CC[n+]1c(-c2ccccc2)c2cc(N)ccc2c2ccc(N)cc21,Potency,[3],25.1 µM (active)
same,Potency,[6],39.8 µM (active)
same,Potency,[12],12.6 µM (active)
same,Potency,[7],15.8 µM (active)
same,Potency,[8],6.31 µM (active)
same,Potency,[13],31.6 µM (active)
same,Potency,[14],6.31 µM (active)
same,Potency,[15],15.8 µM (active)
same,Potency,[16],12.6 µM (active)
same,Potency,[9],15.8 µM (active)
same,Potency,[10],15.8 µM (active)
same,Potency,[11],15.8 µM (active)
same,Potency,[17],12.6 µM (active)
same,Potency,[18],20 µM (active)
O=C1N(c2ccccc2)c2ccccc2C1(Cc1ccncc1)Cc1ccncc1,outcome,[2],inactive
NCCc1ccc(O)c(O)c1,outcome,[2],inactive
NC(=O)CN1CCCC1=O,outcome,[1],inactive
same,outcome,[2],inactive
CN1[C@@H]2CC[C@H]1CC(OC(=O)c1cc(Cl)cc(Cl)c1)C2 (stereo partly drawn),outcome,[1],inactive
same,outcome,[2],inactive
COP(=O)(OC)OC=C(Cl)Cl,Potency,[3],inactive
same,Potency,[4],inactive
same,Potency,[5],inactive
same,Potency,[19],inactive
same,Potency,[12],inactive
same,Potency,[7],inactive
same,Potency,[8],6.31 µM (active) and inactive
same,Potency,[13],inactive
same,Potency,[14],inactive
same,Potency,[15],inactive
same,Potency,[16],inactive
same,Potency,[9],inactive
same,Potency,[10],inactive
same,Potency,[11],inactive
same,Potency,[17],inactive
same,Potency,[18],inactive
Oc1c(Br)cc(Br)cc1Br,Potency,[3],inactive
same,Potency,[4],inactive
same,Potency,[5],inactive
same,Potency,[19],inactive
same,Potency,[6],inactive
same,Potency,[12],inactive
same,Potency,[7],inactive
same,Potency,[8],inactive
same,Potency,[13],inactive
same,Potency,[20],inactive
same,Potency,[14],inactive
same,Potency,[15],inactive
same,Potency,[16],inactive
same,Potency,[9],inactive
same,Potency,[10],inactive
same,Potency,[11],inactive
same,Potency,[17],inactive
same,Potency,[18],inactive
CCC(=O)c1ccc2c(c1)N(CCCN(C)C)c1ccccc1S2,outcome,[2],inactive
Cn1c(=O)c2c(ncn2C)n(C)c1=O,outcome,[2],inactive
C[C@]12CCC(=O)C=C1CC[C@@H]1[C@@H]2[C@@H](O)C[C@@]2(C)[C@H]1CC[C@]2(O)C(=O)CO,outcome,[2],inactive
Oc1cc(O)c2c(c1)O[C@H](c1ccc(O)c(O)c1)[C@H](O)C2,outcome,[2],inactive
CCCCCCCCC(=O)NCc1ccc(O)c(OC)c1,outcome,[1],inactive
same,outcome,[2],inactive
c1ccc2nc(N3CCNCC3)ccc2c1,outcome,[1],inactive
CN(C)CCCN1c2ccccc2Sc2ccccc21,outcome,[2],inactive
COC(=O)C1=CCCN(C)C1,outcome,[1],inactive
same,outcome,[2],inactive
COc1ccccc1N1CCN(CCCNc2cc(=O)n(C)c(=O)n2C)CC1,outcome,[2],inactive
O=C(CCNNC(=O)c1ccncc1)NCc1ccccc1,outcome,[2],inactive
Cc1cc(C(C)(C)C)c(O)c(C)c1CC1=NCCN1,outcome,[2],inactive
CN(C)CCCN1c2ccccc2Sc2ccc(C(F)(F)F)cc21,outcome,[2],inactive
O=C(CCl)c1ccc(Cl)cc1Cl,Potency,[3],12.6 µM (active)
same,Potency,[4],15.8 µM (active)
same,Potency,[5],7.94 µM (active)
same,Potency,[19],7.94 µM (active)
same,Potency,[6],10 µM (active)
same,Potency,[12],15.8 µM (active)
same,Potency,[7],20 µM (active)
same,Potency,[8],20 µM (active)
same,Potency,[13],10 µM (active)
same,Potency,[20],6.31 µM (active)
same,Potency,[14],10 µM (active)
same,Potency,[15],6.31 µM (active)
same,Potency,[16],6.31 µM (active)
same,Potency,[9],7.94 µM (active)
same,Potency,[10],5.01 µM (active)
same,Potency,[11],3.16 µM (active)
same,Potency,[17],7.94 µM (active)
same,Potency,[18],3.98 µM (active)
O=C1NCN(c2ccccc2)C12CCN(CCCC(c1ccc(F)cc1)c1ccc(F)cc1)CC2,outcome,[2],inactive
CN(C)C(=S)SSC(=S)N(C)C,Potency,[3],39.8 µM (active)
same,Potency,[4],20 µM (active)
same,Potency,[5],10 µM (active)
same,Potency,[6],12.6 µM (active)
same,Potency,[12],50.1 µM (active)
same,Potency,[7],15.8 µM (active)
same,Potency,[13],0.251 µM (active)
same,Potency,[20],0.251 µM (active)
same,Potency,[14],0.501 µM (active)
same,Potency,[15],0.199 µM (active)
same,Potency,[16],0.316 µM (active)
same,Potency,[9],0.398 µM (active)
same,Potency,[10],0.251 µM (active)
same,Potency,[11],0.199 µM (active)
same,Potency,[17],0.199 µM (active)
same,Potency,[18],0.501 µM (active)
CC1(C)[C@@H]2CC[C@@]1(C)C(=O)C2,Potency,[19],inactive
CCCCCCCCCCCCCCCC[n+]1ccccc1,Potency,[6],20 µM (active)
CN(C)c1ccc(C(=C2C=CC(=[N+](C)C)C=C2)c2ccc(N(C)C)cc2)cc1,Potency,[6],10 µM (active)
Oc1ccc(Cl)cc1Sc1cc(Cl)ccc1O,Potency,[8],31.6 µM (active)
same,Potency,[15],39.8 µM (active)
same,Potency,[17],39.8 µM (active)
same,Potency,[18],39.8 µM (active)
Oc1ccc(Cl)cc1Cc1cc(Cl)ccc1O,Potency,[8],25.1 µM (active)
